Among the data in ChEMBL document CHEMBL1961873, “Compounds: GSK PKIS; Assays: Nanosyn kinase panel” (2012) are inhibition values, retold here.

The target of assay [1] is T1, Inhibitor of nuclear factor kappa-B kinase subunit epsilon (Homo sapiens) (UniProt Q14164).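 Also: reported values are averaged percent inhibition figures against human IKKε.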
T1 sequence (whole entry): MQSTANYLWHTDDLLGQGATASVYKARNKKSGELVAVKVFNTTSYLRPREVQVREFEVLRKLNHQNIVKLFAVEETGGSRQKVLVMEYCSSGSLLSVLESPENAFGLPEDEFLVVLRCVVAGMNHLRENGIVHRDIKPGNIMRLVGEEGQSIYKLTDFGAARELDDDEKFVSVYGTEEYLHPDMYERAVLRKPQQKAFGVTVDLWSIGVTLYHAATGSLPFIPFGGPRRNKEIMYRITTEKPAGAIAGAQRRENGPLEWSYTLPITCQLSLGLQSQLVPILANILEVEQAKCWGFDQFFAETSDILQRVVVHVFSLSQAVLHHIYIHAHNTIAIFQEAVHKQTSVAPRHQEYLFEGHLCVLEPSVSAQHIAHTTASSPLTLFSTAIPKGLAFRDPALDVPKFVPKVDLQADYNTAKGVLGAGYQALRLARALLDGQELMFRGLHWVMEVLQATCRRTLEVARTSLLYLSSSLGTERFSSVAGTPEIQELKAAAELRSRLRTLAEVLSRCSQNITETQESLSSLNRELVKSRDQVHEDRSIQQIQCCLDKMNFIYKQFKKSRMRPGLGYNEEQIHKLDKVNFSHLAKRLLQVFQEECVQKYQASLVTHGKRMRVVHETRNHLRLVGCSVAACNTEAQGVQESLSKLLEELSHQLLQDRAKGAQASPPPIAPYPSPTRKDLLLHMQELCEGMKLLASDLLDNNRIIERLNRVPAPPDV
The conditions noted are these: at 1 µM.

The target in assay [2] is T2, Serine/threonine-protein kinase Nek1 (Homo sapiens) (UniProt Q96PY6).
T2 sequence (whole entry): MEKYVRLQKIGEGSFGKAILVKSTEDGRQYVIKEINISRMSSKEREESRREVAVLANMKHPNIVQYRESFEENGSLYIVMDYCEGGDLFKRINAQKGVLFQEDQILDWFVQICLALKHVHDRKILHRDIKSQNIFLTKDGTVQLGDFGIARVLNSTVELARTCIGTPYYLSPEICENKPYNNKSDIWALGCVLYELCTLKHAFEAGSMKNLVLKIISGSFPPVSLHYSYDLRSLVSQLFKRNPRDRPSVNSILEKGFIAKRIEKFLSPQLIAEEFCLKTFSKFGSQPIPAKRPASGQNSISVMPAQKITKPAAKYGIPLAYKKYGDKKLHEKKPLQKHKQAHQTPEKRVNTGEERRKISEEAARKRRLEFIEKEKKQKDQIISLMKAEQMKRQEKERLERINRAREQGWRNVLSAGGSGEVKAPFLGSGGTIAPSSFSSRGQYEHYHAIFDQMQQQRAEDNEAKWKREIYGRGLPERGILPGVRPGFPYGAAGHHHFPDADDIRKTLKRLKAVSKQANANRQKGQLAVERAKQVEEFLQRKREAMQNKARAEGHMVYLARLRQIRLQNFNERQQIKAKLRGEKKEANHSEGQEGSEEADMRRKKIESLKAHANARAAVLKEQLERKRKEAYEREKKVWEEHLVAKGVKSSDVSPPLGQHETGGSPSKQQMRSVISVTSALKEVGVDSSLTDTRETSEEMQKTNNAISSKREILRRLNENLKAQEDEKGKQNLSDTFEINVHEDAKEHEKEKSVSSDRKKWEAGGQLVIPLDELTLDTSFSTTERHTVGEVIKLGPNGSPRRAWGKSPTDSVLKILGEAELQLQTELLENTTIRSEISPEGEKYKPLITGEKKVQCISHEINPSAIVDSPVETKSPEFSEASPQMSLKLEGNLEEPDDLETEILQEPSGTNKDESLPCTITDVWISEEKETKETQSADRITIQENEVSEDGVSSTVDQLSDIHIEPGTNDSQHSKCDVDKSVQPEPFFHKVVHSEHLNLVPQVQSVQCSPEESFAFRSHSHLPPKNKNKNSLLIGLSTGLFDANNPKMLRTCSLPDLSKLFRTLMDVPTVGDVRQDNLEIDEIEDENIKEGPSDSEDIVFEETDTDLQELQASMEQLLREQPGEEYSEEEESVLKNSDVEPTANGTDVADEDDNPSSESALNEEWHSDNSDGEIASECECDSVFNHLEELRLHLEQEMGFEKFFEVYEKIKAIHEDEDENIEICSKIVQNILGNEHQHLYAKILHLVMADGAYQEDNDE
The note with it: at 0.1 µM.

Assay [3] deals with T2, Serine/threonine-protein kinase Nek1 (Homo sapiens). The conditions noted are these: at 1 µM.
The target of assay [4] is T3, Serine/threonine-protein kinase Nek2 (Homo sapiens) (UniProt P51955).
T3 sequence (whole entry): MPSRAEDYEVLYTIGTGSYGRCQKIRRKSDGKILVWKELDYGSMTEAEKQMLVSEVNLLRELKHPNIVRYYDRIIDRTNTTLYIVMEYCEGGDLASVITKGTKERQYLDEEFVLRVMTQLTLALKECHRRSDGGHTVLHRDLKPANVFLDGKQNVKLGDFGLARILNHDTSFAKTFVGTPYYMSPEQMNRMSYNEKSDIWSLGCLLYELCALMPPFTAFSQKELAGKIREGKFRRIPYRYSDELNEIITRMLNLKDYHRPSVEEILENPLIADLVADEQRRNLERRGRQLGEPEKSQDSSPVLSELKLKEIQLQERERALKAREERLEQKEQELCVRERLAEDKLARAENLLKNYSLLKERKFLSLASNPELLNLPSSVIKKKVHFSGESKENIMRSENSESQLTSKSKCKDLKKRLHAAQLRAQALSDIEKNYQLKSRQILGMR
The conditions noted are these: at 0.1 µM.

Assay [5] addresses T3, Serine/threonine-protein kinase Nek2 (Homo sapiens). The conditions noted are these: at 1 µM.
The target of assay [6] is Serine/threonine-protein kinase Nek6 (Homo sapiens) (UniProt Q9HC98). The conditions noted are these: at 0.1 µM.
Sequence of Serine/threonine-protein kinase Nek6 (Homo sapiens) (Q9HC98 whole entry): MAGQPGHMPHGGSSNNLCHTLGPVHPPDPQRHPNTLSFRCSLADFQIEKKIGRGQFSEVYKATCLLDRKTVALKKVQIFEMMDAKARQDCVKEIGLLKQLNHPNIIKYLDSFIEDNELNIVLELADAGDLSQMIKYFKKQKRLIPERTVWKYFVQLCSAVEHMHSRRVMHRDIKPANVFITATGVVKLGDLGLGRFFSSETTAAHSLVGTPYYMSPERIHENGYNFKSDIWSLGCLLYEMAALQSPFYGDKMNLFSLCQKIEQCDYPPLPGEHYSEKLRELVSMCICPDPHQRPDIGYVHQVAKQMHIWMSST
The target is the same in assay [7]. The conditions noted are these: at 1 µM.
Assay [8] addresses Serine/threonine-protein kinase Nek7 (Homo sapiens) (UniProt Q8TDX7). The note with it: at 0.1 µM.
The target is the same in assay [9]. The conditions noted are these: at 1 µM.
Assay [10] deals with T4, Serine/threonine-protein kinase Nek9 (Homo sapiens) (UniProt Q8TD19).
T4 sequence (whole entry): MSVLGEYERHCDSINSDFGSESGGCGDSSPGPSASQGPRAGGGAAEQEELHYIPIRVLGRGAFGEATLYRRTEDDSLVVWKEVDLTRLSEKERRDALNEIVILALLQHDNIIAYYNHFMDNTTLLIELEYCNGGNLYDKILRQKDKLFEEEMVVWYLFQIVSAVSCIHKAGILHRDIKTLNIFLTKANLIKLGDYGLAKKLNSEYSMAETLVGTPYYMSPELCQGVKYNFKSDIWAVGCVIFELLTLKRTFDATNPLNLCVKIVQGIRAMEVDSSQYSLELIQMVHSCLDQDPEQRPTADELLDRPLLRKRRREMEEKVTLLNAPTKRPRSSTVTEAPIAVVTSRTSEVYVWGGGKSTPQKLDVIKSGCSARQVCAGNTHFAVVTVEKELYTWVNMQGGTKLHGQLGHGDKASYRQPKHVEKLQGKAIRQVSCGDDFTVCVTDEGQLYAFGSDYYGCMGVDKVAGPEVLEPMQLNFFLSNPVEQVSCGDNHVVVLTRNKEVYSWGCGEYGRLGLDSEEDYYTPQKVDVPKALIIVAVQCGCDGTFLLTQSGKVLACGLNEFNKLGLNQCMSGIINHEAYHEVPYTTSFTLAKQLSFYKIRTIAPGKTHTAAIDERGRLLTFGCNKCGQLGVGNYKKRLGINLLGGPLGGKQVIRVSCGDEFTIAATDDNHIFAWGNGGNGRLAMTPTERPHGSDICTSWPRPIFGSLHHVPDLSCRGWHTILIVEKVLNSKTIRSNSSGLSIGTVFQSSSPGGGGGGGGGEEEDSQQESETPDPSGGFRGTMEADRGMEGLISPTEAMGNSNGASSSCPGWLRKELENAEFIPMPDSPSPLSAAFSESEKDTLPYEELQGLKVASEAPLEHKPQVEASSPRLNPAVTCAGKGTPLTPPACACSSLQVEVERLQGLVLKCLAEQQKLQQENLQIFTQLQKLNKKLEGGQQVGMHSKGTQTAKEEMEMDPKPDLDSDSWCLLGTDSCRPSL
The conditions noted are these: at 0.1 µM.

Assay [11] concerns the target T4, Serine/threonine-protein kinase Nek9 (Homo sapiens). The note with it: at 1 µM.
In assay [12] the target is Serine/threonine-protein kinase PLK1 (Homo sapiens) (UniProt P53350). The conditions noted are these: at 0.1 µM.
Sequence of Serine/threonine-protein kinase PLK1 (Homo sapiens) (P53350 whole entry): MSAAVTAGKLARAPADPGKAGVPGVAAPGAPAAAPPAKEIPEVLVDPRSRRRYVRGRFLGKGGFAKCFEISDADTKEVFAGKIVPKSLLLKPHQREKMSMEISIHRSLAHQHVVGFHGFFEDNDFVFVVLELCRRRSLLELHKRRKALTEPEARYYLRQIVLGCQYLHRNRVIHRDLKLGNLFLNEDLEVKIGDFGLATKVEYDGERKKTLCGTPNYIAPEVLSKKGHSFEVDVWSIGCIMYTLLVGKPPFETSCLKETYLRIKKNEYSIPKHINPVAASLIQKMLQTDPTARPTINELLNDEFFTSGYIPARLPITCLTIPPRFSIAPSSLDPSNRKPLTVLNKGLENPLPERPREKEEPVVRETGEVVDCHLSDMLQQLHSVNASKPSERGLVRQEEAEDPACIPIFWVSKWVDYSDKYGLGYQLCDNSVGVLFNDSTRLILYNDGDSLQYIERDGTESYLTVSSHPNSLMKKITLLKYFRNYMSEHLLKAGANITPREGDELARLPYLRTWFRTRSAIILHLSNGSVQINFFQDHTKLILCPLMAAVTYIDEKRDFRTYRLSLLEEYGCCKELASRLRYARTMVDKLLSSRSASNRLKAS
Assay [13] has the same target. The conditions noted are these: at 1 µM.
The target in assay [14] is T5, Dual specificity protein kinase TTK (Homo sapiens) (UniProt P33981).
T5 sequence (whole entry): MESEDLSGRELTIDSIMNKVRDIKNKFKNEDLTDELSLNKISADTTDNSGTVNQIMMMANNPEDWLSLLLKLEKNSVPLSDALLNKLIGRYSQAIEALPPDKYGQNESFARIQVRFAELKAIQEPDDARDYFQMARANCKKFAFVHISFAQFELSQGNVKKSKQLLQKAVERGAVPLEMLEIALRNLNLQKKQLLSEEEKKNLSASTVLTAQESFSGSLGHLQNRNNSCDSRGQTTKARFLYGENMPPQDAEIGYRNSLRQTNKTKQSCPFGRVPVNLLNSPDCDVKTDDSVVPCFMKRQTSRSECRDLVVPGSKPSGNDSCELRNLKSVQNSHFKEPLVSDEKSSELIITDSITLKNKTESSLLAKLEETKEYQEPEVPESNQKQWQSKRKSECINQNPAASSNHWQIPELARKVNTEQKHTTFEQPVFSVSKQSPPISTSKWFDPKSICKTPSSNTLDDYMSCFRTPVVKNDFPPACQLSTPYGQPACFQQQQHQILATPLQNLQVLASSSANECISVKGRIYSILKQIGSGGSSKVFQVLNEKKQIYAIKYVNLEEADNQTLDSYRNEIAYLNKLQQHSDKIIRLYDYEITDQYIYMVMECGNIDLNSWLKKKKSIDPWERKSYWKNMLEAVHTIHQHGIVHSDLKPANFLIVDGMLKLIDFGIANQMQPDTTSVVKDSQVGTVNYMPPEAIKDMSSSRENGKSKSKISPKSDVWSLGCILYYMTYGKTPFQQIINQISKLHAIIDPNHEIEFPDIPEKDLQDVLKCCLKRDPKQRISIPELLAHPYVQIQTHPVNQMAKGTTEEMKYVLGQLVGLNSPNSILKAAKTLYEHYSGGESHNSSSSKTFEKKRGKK
The note with it: at 0.1 µM.

Assay [15] has as its system T6, Receptor-type tyrosine-protein kinase FLT3 (Homo sapiens), P36888 [D835Y].
T6 sequence (whole entry): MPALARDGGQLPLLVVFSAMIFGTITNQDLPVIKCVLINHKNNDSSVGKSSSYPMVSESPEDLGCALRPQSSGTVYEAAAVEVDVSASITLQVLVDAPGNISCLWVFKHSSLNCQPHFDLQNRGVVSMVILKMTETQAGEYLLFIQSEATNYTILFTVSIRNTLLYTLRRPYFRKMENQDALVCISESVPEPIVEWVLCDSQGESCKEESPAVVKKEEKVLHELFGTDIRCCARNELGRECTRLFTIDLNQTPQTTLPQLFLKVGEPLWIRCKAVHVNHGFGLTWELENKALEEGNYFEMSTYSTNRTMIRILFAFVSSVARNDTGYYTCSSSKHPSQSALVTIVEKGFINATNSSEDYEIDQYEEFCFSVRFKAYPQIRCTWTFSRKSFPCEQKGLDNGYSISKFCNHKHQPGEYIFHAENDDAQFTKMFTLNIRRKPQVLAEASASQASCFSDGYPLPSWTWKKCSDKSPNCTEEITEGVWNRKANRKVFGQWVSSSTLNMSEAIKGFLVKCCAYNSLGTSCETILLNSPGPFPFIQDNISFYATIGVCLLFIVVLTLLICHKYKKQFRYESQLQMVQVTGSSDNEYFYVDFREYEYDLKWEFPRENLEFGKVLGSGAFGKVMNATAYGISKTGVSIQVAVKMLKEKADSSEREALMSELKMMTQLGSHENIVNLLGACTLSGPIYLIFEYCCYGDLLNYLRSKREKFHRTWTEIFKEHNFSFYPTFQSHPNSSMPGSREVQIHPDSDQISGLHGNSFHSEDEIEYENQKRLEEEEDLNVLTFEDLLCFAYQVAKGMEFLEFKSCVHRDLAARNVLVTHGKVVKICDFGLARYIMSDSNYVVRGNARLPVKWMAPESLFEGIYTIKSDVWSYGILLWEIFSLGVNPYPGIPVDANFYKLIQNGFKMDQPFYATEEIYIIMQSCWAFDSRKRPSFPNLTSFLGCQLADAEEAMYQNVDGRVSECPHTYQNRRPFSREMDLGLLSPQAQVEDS
The conditions noted are these: at 1 µM.

Assay [16] concerns the target Vascular endothelial growth factor receptor 3 (Homo sapiens) (UniProt P35916). The conditions noted are these: at 0.1 µM.
The target is the same in assay [17]. The note with it: at 1 µM.
Assay [18] addresses Macrophage colony-stimulating factor 1 receptor (Homo sapiens) (UniProt P07333). The conditions noted are these: at 0.1 µM.
For assay [19] the target is unchanged. The note with it: at 1 µM.
Assay [20] deals with Tyrosine-protein kinase Fyn (Homo sapiens) (UniProt P06241). The conditions noted are these: at 0.1 µM.
Sequence of Tyrosine-protein kinase Fyn (Homo sapiens) (P06241 2-537 limits assumed): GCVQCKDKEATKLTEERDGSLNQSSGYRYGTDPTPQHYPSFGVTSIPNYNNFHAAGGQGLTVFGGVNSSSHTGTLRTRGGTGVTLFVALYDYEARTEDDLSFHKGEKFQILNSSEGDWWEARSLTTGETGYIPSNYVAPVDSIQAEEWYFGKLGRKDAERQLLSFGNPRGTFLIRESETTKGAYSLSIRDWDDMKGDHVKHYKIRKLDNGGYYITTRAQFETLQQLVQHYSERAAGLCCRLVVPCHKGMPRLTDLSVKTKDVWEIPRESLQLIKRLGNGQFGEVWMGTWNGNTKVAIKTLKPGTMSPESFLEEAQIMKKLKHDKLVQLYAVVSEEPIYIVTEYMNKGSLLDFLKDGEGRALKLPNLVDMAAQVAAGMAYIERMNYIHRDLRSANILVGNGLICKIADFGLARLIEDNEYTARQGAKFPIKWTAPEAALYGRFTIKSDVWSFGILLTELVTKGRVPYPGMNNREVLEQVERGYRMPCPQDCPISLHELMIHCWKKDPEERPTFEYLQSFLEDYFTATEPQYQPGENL

Sequence of Vascular endothelial growth factor receptor 3 (Homo sapiens) (P35916 whole entry): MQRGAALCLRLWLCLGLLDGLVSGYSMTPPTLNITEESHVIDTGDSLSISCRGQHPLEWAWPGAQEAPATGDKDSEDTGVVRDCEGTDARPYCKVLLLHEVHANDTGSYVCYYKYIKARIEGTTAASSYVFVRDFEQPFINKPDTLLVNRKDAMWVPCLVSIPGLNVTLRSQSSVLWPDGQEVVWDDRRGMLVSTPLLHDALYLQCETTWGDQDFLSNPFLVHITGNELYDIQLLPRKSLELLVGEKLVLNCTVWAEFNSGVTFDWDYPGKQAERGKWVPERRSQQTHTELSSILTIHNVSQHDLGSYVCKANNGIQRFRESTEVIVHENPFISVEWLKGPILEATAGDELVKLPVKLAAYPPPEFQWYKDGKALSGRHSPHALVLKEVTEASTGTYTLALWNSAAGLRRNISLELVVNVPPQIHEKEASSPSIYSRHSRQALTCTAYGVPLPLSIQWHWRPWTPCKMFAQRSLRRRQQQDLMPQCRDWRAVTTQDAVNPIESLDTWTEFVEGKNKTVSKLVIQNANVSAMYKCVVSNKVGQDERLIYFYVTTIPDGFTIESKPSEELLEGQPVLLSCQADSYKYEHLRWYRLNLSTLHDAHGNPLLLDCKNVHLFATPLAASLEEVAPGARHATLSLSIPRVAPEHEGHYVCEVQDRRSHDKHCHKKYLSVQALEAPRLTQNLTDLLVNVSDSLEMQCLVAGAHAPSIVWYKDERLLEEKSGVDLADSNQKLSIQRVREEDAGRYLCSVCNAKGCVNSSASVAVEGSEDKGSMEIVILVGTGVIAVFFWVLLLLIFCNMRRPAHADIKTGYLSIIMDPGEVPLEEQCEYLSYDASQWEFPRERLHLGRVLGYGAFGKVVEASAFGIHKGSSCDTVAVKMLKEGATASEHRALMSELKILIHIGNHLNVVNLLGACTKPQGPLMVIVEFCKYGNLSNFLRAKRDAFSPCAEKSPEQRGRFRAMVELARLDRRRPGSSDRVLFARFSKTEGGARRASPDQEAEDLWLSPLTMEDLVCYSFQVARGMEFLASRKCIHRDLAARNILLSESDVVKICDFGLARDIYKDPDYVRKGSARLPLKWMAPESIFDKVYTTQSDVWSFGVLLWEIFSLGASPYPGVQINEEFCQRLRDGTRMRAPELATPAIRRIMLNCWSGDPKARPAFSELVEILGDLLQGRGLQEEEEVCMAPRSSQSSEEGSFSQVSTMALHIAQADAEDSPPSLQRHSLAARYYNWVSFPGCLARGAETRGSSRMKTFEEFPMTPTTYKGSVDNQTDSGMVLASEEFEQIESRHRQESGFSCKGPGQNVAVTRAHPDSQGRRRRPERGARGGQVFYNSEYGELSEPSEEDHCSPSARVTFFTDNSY
Sequence of Serine/threonine-protein kinase Nek7 (Homo sapiens) (Q8TDX7 whole entry, looked up): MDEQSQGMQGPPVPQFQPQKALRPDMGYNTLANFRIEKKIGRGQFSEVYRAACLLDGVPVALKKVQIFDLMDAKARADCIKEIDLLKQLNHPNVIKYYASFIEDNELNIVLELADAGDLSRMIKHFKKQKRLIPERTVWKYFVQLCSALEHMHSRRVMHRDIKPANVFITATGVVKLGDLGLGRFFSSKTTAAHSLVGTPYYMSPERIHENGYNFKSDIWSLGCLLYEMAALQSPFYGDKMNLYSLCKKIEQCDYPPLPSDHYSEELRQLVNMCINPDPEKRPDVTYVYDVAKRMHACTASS
Sequence of Macrophage colony-stimulating factor 1 receptor (Homo sapiens) (P07333 whole entry): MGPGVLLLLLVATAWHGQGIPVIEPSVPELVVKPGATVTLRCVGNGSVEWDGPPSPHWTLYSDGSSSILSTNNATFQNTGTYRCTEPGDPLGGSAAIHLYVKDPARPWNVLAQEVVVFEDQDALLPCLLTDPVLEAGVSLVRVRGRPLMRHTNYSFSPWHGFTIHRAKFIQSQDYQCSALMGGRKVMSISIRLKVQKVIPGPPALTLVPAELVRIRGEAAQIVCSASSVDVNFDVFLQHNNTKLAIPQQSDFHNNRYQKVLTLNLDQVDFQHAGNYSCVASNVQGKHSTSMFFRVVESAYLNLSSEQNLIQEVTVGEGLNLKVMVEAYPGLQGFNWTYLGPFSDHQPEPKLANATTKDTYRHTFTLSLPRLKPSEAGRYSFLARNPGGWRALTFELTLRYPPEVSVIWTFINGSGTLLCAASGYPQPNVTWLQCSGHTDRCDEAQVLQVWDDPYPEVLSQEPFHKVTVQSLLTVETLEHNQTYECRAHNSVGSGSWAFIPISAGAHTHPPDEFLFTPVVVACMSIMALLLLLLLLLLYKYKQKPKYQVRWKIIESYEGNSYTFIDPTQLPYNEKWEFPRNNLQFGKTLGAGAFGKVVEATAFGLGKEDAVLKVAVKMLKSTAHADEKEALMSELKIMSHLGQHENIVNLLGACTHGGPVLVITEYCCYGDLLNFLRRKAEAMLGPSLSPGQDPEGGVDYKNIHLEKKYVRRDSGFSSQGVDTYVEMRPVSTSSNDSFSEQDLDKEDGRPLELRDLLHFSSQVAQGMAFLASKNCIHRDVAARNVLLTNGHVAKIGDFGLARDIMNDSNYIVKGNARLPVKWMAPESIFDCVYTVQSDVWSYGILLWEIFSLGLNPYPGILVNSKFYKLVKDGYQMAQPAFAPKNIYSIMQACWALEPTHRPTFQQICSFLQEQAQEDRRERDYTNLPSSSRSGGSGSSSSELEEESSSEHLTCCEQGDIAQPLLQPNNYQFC

As usually defined, the inhibition is the relative decrease from the control value, in per cent. Regarding `CN(c1ccc(NC(=O)Nc2ccc(OC(F)(F)F)cc2)cc1)c1ccnc(Nc2cccc(S(N)(=O)=O)c2)n1`, the inhibition is 7.75% in assay [1]; 0.8% in [2]; 2.63% in assay [3]; 2.68% in assay [4]; 3.03% in assay [5]; 1.81% in [6]. The inhibition in assay [7] was 0.14%; in assay [8], 1.37%; in [9] it was -1.48%; in assay [10], 2.65%; in [11], 17.1%; in [12] it was 2.14%. Besides, the inhibition in assay [13] is -0.02%; in assay [14], 4.18%; in [15] it was 43.2%; in assay [16] it was 37.5%; in [17], 90.1%; in assay [18] it was 42.6%. The inhibition was 86.1% in assay [19] and 8.93% in assay [20].

Turning to `COc1cc2ncn(-c3cc(OCc4ccccc4S(C)(=O)=O)c(C#N)s3)c2cc1OC`, the inhibition in assay [1] amounted to 115%; in [2] it was 2.58%; in [3] it was 3%; in assay [4] it was 6.68%; in assay [5] it was 14.4%; in [6], 3.33%. In addition, the inhibition in [7] was -0.15%; in assay [8], 4.85%; in assay [9] it was 3.13%; in [10], 3.17%; in [11] it was 1.96%; in assay [12], 10%. The inhibition in [13] worked out at 47.5%; in assay [14] it was 5.84%; in assay [15], 23.9%; in assay [16] it was 26.8%; in assay [17], 73.4%; in [18] it was 6.26%. For the same molecule, the inhibition in [19] worked out at 33.2%; in assay [20], 30.9%.
